Source: PubChem (National Center for Advancing Translational Sciences (NCATS))
Shown are actives, neighbours in structure and some others; about 0.35% of the full set was active somewhere.
Anesthetic bind: qHTS Assay for Identification of Novel General Anesthetics | apoferritin/1-aminoanthracene competitive binding, fluorescence | Potency, µM (doses to about 77.5 µM), inactives show at the top dose activity change, negative = displacement, hits mostly inhibitors | 350,000 compounds, 0.074% hits | AID 485281, 2010; also: nearly all actives have a fitted effect of over 20% in size
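In PBS, apoferritin at 10 uM is loaded with 1-AMA from a 50% saturated solution. After 10 min of compound exposure at ambient temperature, reduced 535 nm fluorescence indicates probe displacement.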
MBNL1 CUG block: qHTS Assay for Inhibitors of MBNL1-poly(CUG) RNA binding; Muscleblind-like protein 1 (Homo sapiens), Q9NR56; TR-FRET MBNL1-His/biotin-(CUG)12 binding, 665/545 ratio; Potency, µM (series often up to 57.5 µM), without a hit: at the highest dose activity change, negative = inhibition, hits mostly inhibitors; 280,000 compounds, 0.036% hits; AID 2675, 2010; active = well fitted inhibition curve with a large enough effect in the signal ratio, with a control signal flat, not every such curve was filed as active; inconclusive = small, poorly fitted or top-dose-only effect, or effect the other way, or a change in a side signal; inactive = no such curve, though single readings can be large or run the other way; the % refers to the signal ratio
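Inhibition of protein-RNA binding appears as loss of TR-FRET between terbium anti-His antibody on MBNL1-His and streptavidin-XL665 on biotin-(CUG)12. Activity is normalized to buffer-only and uninhibited-complex controls.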
BCR signal inh: qHTS Assay to Find Inhibitors of Chronic Active B-Cell Receptor Signaling; ABC-DLBCL IkBa-CBG/CBR reporter, luminescence ratio, 4 h; 340,000 compounds, 0.05% hits; AID 493014, 2011; Potency, µM (highest dose often 46.1 µM), for inactives: at the top dose activity change, negative = inhibition, most hits filed as inhibitors; active = well fitted inhibition curve with a large enough effect in the signal ratio, with a control signal flat, not every such curve was filed as active; inconclusive = small, poorly fitted or top-dose-only effect, or effect the other way, or a change in a side signal; the % refers to the signal ratio;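 also: plate controls were basal doxycycline-induced cells for no effect and cells given 10 µM MG132 for full effect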
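Doxycycline induced both beetle luciferases in TMD8 lymphoma cells; IKK-driven degradation limits the IkappaBalpha-fused green signal, while red luminescence normalises for cell number and nonspecific effects. Compounds tested up to 46 uM, 4 hrs.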
GLS inh: qHTS for Inhibitors of Glutaminase (GLS). Glutaminase kidney isoform, mitochondrial (Homo sapiens), O94925. GLS enzymatic activity, qHTS titration. Potency, µM (top dose mostly 45.5 µM), for inactives: top-dose activity change, negative = inhibition, most hits filed as inhibitors. 410,000 compounds, 0.21% hits. AID 624170, 2012
Target sequence (O94925 whole entry, looked up, canonical isoform): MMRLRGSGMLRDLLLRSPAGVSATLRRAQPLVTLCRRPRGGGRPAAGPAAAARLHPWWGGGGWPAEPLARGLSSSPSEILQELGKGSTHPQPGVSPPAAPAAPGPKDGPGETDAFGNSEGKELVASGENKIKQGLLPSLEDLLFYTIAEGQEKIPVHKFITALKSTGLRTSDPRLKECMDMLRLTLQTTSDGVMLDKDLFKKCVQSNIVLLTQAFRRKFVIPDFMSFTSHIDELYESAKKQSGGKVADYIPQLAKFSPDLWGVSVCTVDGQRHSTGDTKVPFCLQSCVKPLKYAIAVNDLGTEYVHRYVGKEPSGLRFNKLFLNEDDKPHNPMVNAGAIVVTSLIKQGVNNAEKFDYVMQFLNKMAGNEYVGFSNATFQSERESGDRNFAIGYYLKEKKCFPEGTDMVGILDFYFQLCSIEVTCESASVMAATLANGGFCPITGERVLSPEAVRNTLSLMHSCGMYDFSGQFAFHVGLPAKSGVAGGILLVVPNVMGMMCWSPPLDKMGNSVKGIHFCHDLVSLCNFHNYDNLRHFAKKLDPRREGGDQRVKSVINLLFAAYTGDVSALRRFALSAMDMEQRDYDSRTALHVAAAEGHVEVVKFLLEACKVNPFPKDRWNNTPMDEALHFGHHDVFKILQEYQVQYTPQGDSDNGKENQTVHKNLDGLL
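Assay buffer: 45 mM KH2PO4 pH 8.2, 0.02% Tween-20. hKGA acts on L-glutamine (1 mM solution added); product glutamate is reported by an oxidase/peroxidase Amplex Red coupling, with fluorescence taken at baseline and 30 min.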
B2AR arrestin: qHTS assay of beta-arrestin-biased ligands of beta2-adrenergic receptor. Beta-2 adrenergic receptor (Homo sapiens), P07550. beta-arrestin recruitment to beta2AR, cell-based reporter. 330,000 compounds, 0.02% hits. Potency, µM (series often up to 46.1 µM), for inactives: at the highest dose activation, most hits filed as activators;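 also: 0% = DMSO controls and full agonism = EC100 isoproterenol or metaproterenol; nearly all actives have a fitted effect of over 65% in size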
Active calls of the source: *; ? = inconclusive; . = no result shown; [ ] = another dose, or the depositor's remark. Unless noted, calls follow the shape of the dose curve; as a rule, active = well fitted curve in the direction sought with a large enough effect; inconclusive = small, poorly fitted or top-dose-only effect, or another doubt; inactive = no such curve, though single readings can be large; an effect the other way counts as inactive or inconclusive. Unless noted, % is scaled to controls: 0 for no effect and ±100 for the full control effect; potency is read from the fitted curve at half-maximal effect.

SMILES	Anesthetic bind	MBNL1 CUG block	BCR signal inh	GLS inh	B2AR arrestin
Cc1ccc(OCCCn2ccnc2)cc1C	17.8µM*	-1.3%	-0.3%	1.2%	-0.1%
Cc1c(CC(=O)NCC(=O)O)c(=O)oc2cc3occ(-c4ccccc4)c3cc12	3.5%	1.8%	6.0%	3.98µM*	0.2%
CCCCOc1ccc(C(C)NC(=O)CN2C(=O)CSc3ccc(S(=O)(=O)N4CCOCC4)cc32)cc1 (stereo unspecified)	-4.6%	.	?	-4.9%	.
COc1ccc(C2=Nn3c(nnc3-c3ccccc3F)SC2)cc1OC1CCOC1 (stereo unspecified)	.	.	-0.9%	2.0%	-0.2%
COc1cccc(C(=O)Nc2sc3c(c2C#N)CCN(C(C)=O)C3)c1	-16.3%	14.1%	20µM*	3.2%	-0.1%
Oc1ccc(Nc2ccc3ccccc3c2)cc1	.	.	.	14.1µM*	.
C/C(=N/NC(=O)COc1cc(C)ccc1C(C)C)C(=O)O	-10.9%	-9.5%	10µM*	0.8%	0.2%
COc1cc(OC)c(N(C)C(=O)c2cn(C3CCCC3)c(=O)c3c2c2ccccc2n3C)cc1Cl	129.6%	.	.	-1.1%	.
O=C(COC(=O)c1c2c(nc3ccccc13)/C(=C/c1ccco1)CC2)NC1CCCC1	?	48.5%	1.9%	17.8µM*	-2.0%
CCC(=O)Nc1cccc(C2=NOC3(C2)C[C@@H](C(N)=O)N(C(=O)COc2ccc(Cl)cc2)C3)c1 (stereo partly specified)	5.0%	-14.9%	-15.5%	3.2%	-0.4%
CO[C@H](C(=O)[C@@H](O)[C@@H](C)O)C1Cc2cc3cc(O[C@H]4C[C@@H](O[C@H]5C[C@@H](O)[C@H](O)[C@@H](C)O5)[C@@H](O)[C@@H](C)O4)c(C)c(O)c3c(O)c2C(=O)[C@H]1O[C@H]1C[C@@H](O[C@H]2C[C@@H](O[C@H]3C[C@](C)(O)[C@H](O)[C@@H](C)O3)[C@H](O)[C@@H](C)O2)[C@H](O)[C@@H](C)O1 (stereo partly specified)	.	.	.	-27.5%	.
CN(C)/C=C/c1c([N+](=O)[O-])c2ccc(O)cc2n1-c1ccccc1	-8.5%	.	?	8.91µM*	4.2%
COc1ccc(C(=O)N/N=C/c2sc3ccccc3c2O)cc1	-3.5%	?	?	15.8µM*	-0.9%
COc1cc2c(c(OC)c1OC)-c1c(cc3c(c1OC)OCO3)C[C@@H](C)[C@](C)(O)C2	.	.	.	9.1%	.
COC(=O)C1=C(C)NC(COC(N)=O)=C(C(=O)OC(C)C)C1c1cccc(Cl)c1Cl (stereo unspecified)	.	.	.	-2.7%	.
O=C(c1cccs1)N1CCN(c2nnc(-c3ccccc3)c3ccccc23)CC1	-14.3%	4.7%	-10.0%	-5.1%	7.6%
Cc1ccc(/C=N/NS(=O)(=O)c2ccc([N+](=O)[O-])cc2)o1	-6.4%	?	?	24.6%	-0.7%
Cc1ccc(-c2ccc(=O)n(CC(=O)Nc3ccc(C)cc3Cl)n2)cc1	10µM*	.	.	-0.6%	.
Cc1ccc(C(=O)Nc2ccc(S(=O)(=O)O)c3cc(S(=O)(=O)O)cc(S(=O)(=O)O)c23)cc1NC(=O)c1cccc(NC(=O)Nc2cccc(C(=O)Nc3cc(C(=O)Nc4ccc(S(=O)(=O)O)c5cc(S(=O)(=O)O)cc(S(=O)(=O)O)c45)ccc3C)c2)c1	-6.3%	.	.	8.91µM*	.
O=C(O)/C=C/c1ccc([N+](=O)[O-])o1	-12.6%	?	4.2%	11.2µM*	0.3%
C=C(C)C(=O)Nc1cccc(C2=NOC3(C2)C[C@@H](C(N)=O)N(C(=O)C(=C)C)C3)c1 (stereo partly specified)	-4.7%	-29.6%	2.2%	-8.4%	0.3%
Cc1ccc(/C=C/C(=O)NC2CCCCCCC2)o1	?	4.0%	?	10µM*	-2.0%
Cn1c(=O)c2c(nc(SCc3nn[nH]n3)n2Cc2ccccc2F)n(C)c1=O	1.6%	15.3%	0.4%	-6.3%	-2.1%
O=C(COC(=O)c1ccccn1)NC12CC3CC(CC(C3)C1)C2	7.94µM*	0.1%	5.6%	1.1%	0.1%
CN(C(=O)CO)c1c(I)c(C(=O)NCC(O)CO)c(I)c(C(=O)NCC(O)CO)c1I (stereo unspecified)	.	.	.	-6.0%	.
CC(NC(=O)Cn1nc(C(=O)O)c2ccccc2c1=O)c1ccccc1 (stereo unspecified)	5.0%	-1.0%	3.2%	0.8%	-0.8%
O=P(O)(O)OC(Cn1cncn1)(Cn1cncn1)c1ccc(F)cc1F	.	.	.	-3.4%	.
COC(=O)[C@@H]1[C@H]2C[C@H]3c4[nH]c5ccccc5c4CCN3C[C@H]2CC[C@@H]1O	-0.3%	.	.	.	.
CCCCCC1CC(CC(=O)Nc2ccc([N+](=O)[O-])cc2)C(=O)O1 (stereo unspecified)	15.8µM*	16.7%	?	-5.5%	-0.5%
COc1ccc(-c2nc3c(C#N)c[nH]n3c2NC2CCCC2)cc1	-2.5%	.	.	12.6µM*	.
